In all, about 4,000 sequences were measured (“arbitrary fluorescence units”: median about 830, highest 2% from about 6,500 on). Shown is part of a subset that was picked to be rich in the highest values.

RUNX1, sequence (Q01196 whole entry): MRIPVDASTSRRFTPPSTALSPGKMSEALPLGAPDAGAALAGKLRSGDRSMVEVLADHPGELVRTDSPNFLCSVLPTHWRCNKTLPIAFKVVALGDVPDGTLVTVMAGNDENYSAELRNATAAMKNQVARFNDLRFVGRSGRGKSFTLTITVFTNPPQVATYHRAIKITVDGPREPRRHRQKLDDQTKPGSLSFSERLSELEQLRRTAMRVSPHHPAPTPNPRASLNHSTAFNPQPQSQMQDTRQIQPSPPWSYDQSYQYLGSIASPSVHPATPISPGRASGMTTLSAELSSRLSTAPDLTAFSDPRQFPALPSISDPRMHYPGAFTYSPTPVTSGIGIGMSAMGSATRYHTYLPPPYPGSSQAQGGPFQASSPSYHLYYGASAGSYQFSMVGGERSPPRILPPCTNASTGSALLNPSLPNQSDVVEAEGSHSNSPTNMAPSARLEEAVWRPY

The target of the experiment is RUNX1 (UniProt Q01196). The experiment can be described thus: RUNX1 binding intensity (PBM fluorescence), RUNX1 alone (arbitrary fluorescence units); higher = stronger binding. Particulars: RUNX1 concentration 2 nM; ETS1 concentration 0 nM. The protocol:
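gcPBM on 36-bp genomic-derived probes (partner site mutated) containing one RUNX1 site and no ETS1 site. Recombinant human RUNX1 (2 nM) was incubated alone or with ETS1 (25 nM) and detected by anti-RUNX1 antibody fluorescence. Values are medians over 4 replicate spots (not normalised). The probes sit in constant array flanks that are not printed.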
For CTCTCCAGACCGCGCATTTTGGGTCTCGGAGGAGGT, the RUNX1 binding intensity was 735.

In the case of CTTGTTCTATCTCCTGTTTGTGGTGAGTGACTGTCT, the RUNX1 binding intensity was found to be 1370.

Regarding CAGCATGTGGGTGCACACACCGATTCCTTAGAGGTT, the RUNX1 binding intensity turned out to be 811.

In turn, CTTGCCACACTGCCTCTTGTTTTGAACCACTATATT yielded an RUNX1 binding intensity of 2040.

Sequence TTGCACTCTGCGGGGACGGGAGAAGGAACGAAAAAT registered an RUNX1 binding intensity of 805.

On to GACGTAAGCCGAGAGGCTCCCGTAAGCGGTCTTGAG, for which the RUNX1 binding intensity is 733.

In turn, GGCATCCCCTTGCGGCCATCACTTTCTATGCCCTCA displayed an RUNX1 binding intensity of 1250.

The sequence CTCTGGCAGGGAGCTCTGAGGGCTAAACCACAAAAA showed an RUNX1 binding intensity of 1560.

Take CTGGCCGTGGCGTACGGGAGCTGTGGGGCCGTCCCC: the RUNX1 binding intensity was determined as 728.

In turn, GAGTGGGCGGTAACTCGCAGGCCGAACGTGACGCAA registered an RUNX1 binding intensity of 740.

With GACATGTGGCTATTTTGGGCAATTGCCTGAGGAGGC, the RUNX1 binding intensity turned out to be 720.

TTGGCCTCGCCGGGACCCCTTGCACCGCGGACACAG gave an RUNX1 binding intensity of 776.

As to CTCGGGATTTGTGGTCCACCCGGCTGAACTCGCGGC, the RUNX1 binding intensity worked out at 788.

As for CTGTGCGGTCATGTGACGGAGGCCTGAAGGCAGGTC, the RUNX1 binding intensity was found to be 1410.

TTGCCGTAACCACTTTATCCACCTCCTTTTTCACGA displayed an RUNX1 binding intensity of 2720.

As to AGATTCTAGGCAGTGTCTGTAGCCGCAGCTGAGGGT, the RUNX1 binding intensity came to 736.

In the case of GGGCAGGCCGTATGTGGGAGACCACAAAGCCCAAGG, the RUNX1 binding intensity stood at 787.

In turn, GGCGGGAGAGGAGGCCGGGCGGCCGCAGCTGCCTGT yielded an RUNX1 binding intensity of 669.

The sequence GCCGCGGTGCCTGCCGGGACAGCGAGTTCAGCCGGG came in with an RUNX1 binding intensity of 738.

As to AGCGCCTTACCCGCGGCACACCCATTTGCTGACCCC, the RUNX1 binding intensity amounted to 1120.

TACCTAGACCCTTGCCGCCCTTACCGCGGCCAGACA registered an RUNX1 binding intensity of 901.

CACCTCCCACTCACCACAGAGTTTCATGGTGTTTTA returned an RUNX1 binding intensity of 1090.

In turn, CCTAAGTAACCACATTCTCGCTTGCTCCTTCCACAC gave an RUNX1 binding intensity of 3680.

ATAACTTGCGGCAAATGCTGGAGGCAGTACCGCCTT registered an RUNX1 binding intensity of 840.

Sequence ACGTCATCCCGCAGGGCTGGCGCGCCCGGCGCAGTC showed an RUNX1 binding intensity of 779.

TGGCTACCCGAAAGGCGCGTTGGCTGCGGCTACGCA showed an RUNX1 binding intensity of 733.

For CACCCCGCCTCTGCGGGACCACTTCAGGCGCCTTCT, the RUNX1 binding intensity came out at 876.

CTGGAACCGCAGGATCCTTGCTGCGTCCTCTCGGTC came in with an RUNX1 binding intensity of 2340.

The sequence CCTCTCTGTGGTTCTGCCTGGAATACGCAAGGCAGG registered an RUNX1 binding intensity of 1050.

With CCGCTGCGGCTGCGCGCTACGTCACTACGTTCGGCG, the RUNX1 binding intensity amounted to 768.

Consider ACGAGGTTTCGTGCAGGCTCCAGCCGAGACCACATC, for which the RUNX1 binding intensity is 744.

Turning to GTAGGGGAGGGACCGCAGGGAGGCGGCAGTCCTTGT, the RUNX1 binding intensity came out at 931.

For CTTGTGGCTCCTTTCCACCCGCCCCGTAAGCCGGCC, the RUNX1 binding intensity was determined as 930.

The sequence TCACAATCGCCCACAAAGACAGCAAGTAACTGTCAG registered an RUNX1 binding intensity of 892.

Turning to AGGCTCATTGCCTGTTTTCATGTGGTTTAGAGAAAA, the RUNX1 binding intensity is 1030.

For GGGCTTACGGCTGAACCCATGGCTGCGGGCTGTGCT, the RUNX1 binding intensity came out at 704.

In turn, GGGGCAGTGGTCACAGGAGGATCTTGCTGGAGTCAT came in with an RUNX1 binding intensity of 697.

In turn, TCAAAGCTGCGGGGTTTCATTGCCTGTTCCTGAACA had an RUNX1 binding intensity of 693.

On to CCCCACATACGGGGGCCGGGGCCGGGCTGTGGGCTT, for which the RUNX1 binding intensity worked out at 755.

In turn, CGAGTCAGCAAATCACAGCTCTGCGGGTGGGCTCCT registered an RUNX1 binding intensity of 739.

GTATGGGAGGTGATCTGGCTGCAAACCGCAAGAGAG displayed an RUNX1 binding intensity of 8250.

Consider ACCCCAAGCCCACAAACCCACCTGAAGGAACCAACT, for which the RUNX1 binding intensity is 1200.

ACGCCCGCTGACCACACTGGCGACGTCCCTCTCTGT: the RUNX1 binding intensity amounted to 1400.

ATGCCAAGGGACCTCCCTCCACAACCGCCCCCAGCT came in with an RUNX1 binding intensity of 930.

Sequence AAAACGCGCAAATACGGTGGCTGCGGCCCGCGGGCA displayed an RUNX1 binding intensity of 693.

In turn, CCGCTTACGGCCTTCGCCCGGCTTACCCGCGTCGCA registered an RUNX1 binding intensity of 1030.

ACTTGACTGCCTGTGGGGTGTGTGGTGTCTGCACTT came in with an RUNX1 binding intensity of 822.

In the case of TTCTGTGGGGACAATTAGGGTTTCTGGGTTTTCTGA, the RUNX1 binding intensity was determined as 865.

Take AGGCTGTTGTGGGTTGCGCCGCTTCGGAGGTGGGAG: the RUNX1 binding intensity worked out at 846.

Sequence TCCACAATTCCCAGGAGTCTCTGCGGCCGCGCGGAG had an RUNX1 binding intensity of 830.

Sequence GAGCGCGGCACTCGCCACGGTAAGGATTACCACAGG yielded an RUNX1 binding intensity of 742.

Regarding CCTAGAACCGTAAGAGAAAGGGGCTGCGGTGCAGCA, the RUNX1 binding intensity was determined as 745.

As to TGTTACCACTGTTAGACTAGAGAGCATGCTGTTGTT, the RUNX1 binding intensity was 841.

CTGCCATGAAGGGTTCTGGTTTGAGGTCTCCTCTTA displayed an RUNX1 binding intensity of 741.

For the sequence GACCTTCACCCACAAGAACCACCTCCTCTCAGTAAA, the RUNX1 binding intensity turned out to be 1950.

On to AAGAAAGGTTCCAGCCTGCGCCCTGCTACCGCGGCG, for which the RUNX1 binding intensity is 738.

Turning to GGAGGCTGTGGTGAGGAAAGAGGAGGTGACACTCCT, the RUNX1 binding intensity came out at 883.

As for CGAGCCGCCTTGCTCCCCGGCCCACAGCCCAGCACT, the RUNX1 binding intensity came out at 889.

Sequence GAGGAGGAGGTGCGCTGGCTGTTCTGCTGCGGGCCG yielded an RUNX1 binding intensity of 704.

In the case of TATTCAGCAGCAAAGGAGAGAGTCTGTGGTATCTGC, the RUNX1 binding intensity worked out at 708.

In turn, GGGCTTGACCGCCATGTTTGAAGCGGGCGCAAAAAA had an RUNX1 binding intensity of 758.

Sequence GCCCCTGATAGCGTCCTCACCATCCCCACAGCGCCT yielded an RUNX1 binding intensity of 1100.

ACCTCCACCACAAAGAACAAAAAACGAAGGATAAAA came in with an RUNX1 binding intensity of 1520.

The values above are taken from the supplement of paper PMC10681739.
